Among the data in PubChem BioAssay (Tox21) are Potency and outcome values, retold here.

Molecules are shown by their SMILES. “And” between values parts separate entries of the source, which are not always exact repeats. Equal values may be shown once. Results filed as inconclusive are left out. The source made the active and inactive calls. Unless noted, calls follow the shape of the full dose curve.

The nature of test [1]: qHTS assay to identify small molecule antagonists of the sonic hedgehog signaling (Shh) pathway (AID 1259369). Also: nearly all actives have a fitted effect of over 45% in size. Also: potency is read from the fitted curve at half-maximal effect. The gist of the method: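 Antagonist mode: compound added to 3T3 Gli1-Luc cells followed by conditioned-medium stimulation, 24 h at 37 C, 5% CO2. Inhibition taken as loss of Gli1-driven luciferase luminescence.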
(In general: Quantitative high-throughput screening tests each substance at several concentrations.)

Test [2] is described as follows: qHTS assay to identify small molecule agonists of the androgen receptor (AR) signaling pathway in the presence of an antagonist - cell viability counter screen (AID 1259379; active = well fitted curve in the direction sought with a large enough effect in the repeat runs; an effect the other way counts as inactive or inconclusive; also: nearly all actives have a fitted effect of over 25% in size; also: potency is read from the fitted curve at half-maximal effect). The gist of the method: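 Cytotoxicity counter-screen run in the same wells as the nilutamide-challenged (3.0 µM final) AR agonist assay in MDA-kb2 cells. Compounds tested at 15 concentrations for 16 h, 37 °C without CO2; CellTiter-Fluor fluorescence read.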

Test [3] in a line: qHTS assay to identify small molecule agonists of the estrogen receptor beta (ER-beta) signaling pathway - cell viability counter screen (AID 1259380; active = well fitted curve in the direction sought with a large enough effect in the repeat runs; an effect the other way counts as inactive or inconclusive; also: nearly all actives have a fitted effect of over 30% in size; also: potency is read from the fitted curve at half-maximal effect). The gist of the method:
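Cell viability counter screen: CellTiter-Glo luminescence (30 min, room temperature) measured in the same wells as the beta-lactamase readout, after 16 hr compound exposure at 37C of ER-beta-bla HEK293T cells in 2% charcoal-stripped FBS medium.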

Test [4] in a line: qHTS assay to identify small molecule antagonists of the estrogen receptor beta (ER-beta) signaling pathway - cell viability counter screen (AID 1259382; active = well fitted curve in the direction sought with a large enough effect in the repeat runs; an effect the other way counts as inactive or inconclusive; also: nearly all actives have a fitted effect of over 55% in size; also: potency is read from the fitted curve at half-maximal effect). The gist of the method: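 Cytotoxicity was measured in the same wells by CellTiter-Glo luminescence after 30 min at room temperature. Cells were ER-beta-bla HEK293T in charcoal-stripped serum, given compound together with 1 nM E2 and incubated 16 h at 37C.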

The target in test [5] is Estrogen receptor (Homo sapiens) (UniProt P03372). Put plainly: qHTS assay to identify small molecule agonists of the estrogen receptor alpha (ER-alpha) signaling pathway in the presence of an antagonist (AID 1259383). Also: top concentration of the series differs between compounds; nearly all actives have a fitted effect of over 15% in size. The gist of the method:
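Agonist-mode confirmation run in the presence of 10.0nM (final) ICI-182,780 antagonist. The reporter was ERE-driven luciferase in VM7Luc4E2 cells, grown in charcoal-stripped serum. Cells were exposed to 15-concentration compound series for 22hr, then ONE-Glo luminescence was read.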

Test [6] in a line: qHTS assay to identify small molecule agonists or antagonists of the thyroid stimulating hormone receptor (TSHR) signaling pathway - wild type cell line counter screen (AID 1259384). Also: potency is read from the fitted curve at half-maximal effect. The gist of the method: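 Wild-type Hek293 cells, 800/well, 18 h at 37C, then compound with Ro20-1724 for 30 min RT. cAMP by HTRF (cAMP-d2/anti-cAMP cryptate), 1 h RT, fluorescence read. 15 concentrations, triplicates.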

Test [7] concerns the target Thyrotropin receptor (Homo sapiens) (UniProt P16473). Kind of test: qHTS assay to identify small molecule antagonists of the thyroid stimulating hormone receptor (TSHR) signaling pathway (AID 1259385). Also: nearly all actives have a fitted effect of over 20% in size. The gist of the method:
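TSHR-HEK293 cells (800/well) plated 18 h, then compounds with Ro20-1724 and TSH at 1.5 ng/mL final, 30 min at room temperature. cAMP quantified by HTRF (cAMP-d2/anti-cAMP-cryptate, 1 h); 15 concentrations in triplicate.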

The nature of test [8]: qHTS assay to identify small molecule agonists of the estrogen receptor alpha (ER-alpha) signaling pathway in the presence of an antagonist - cell viability counter screen (AID 1259386; active = well fitted curve in the direction sought with a large enough effect in the repeat runs; an effect the other way counts as inactive or inconclusive; also: series mostly up to about 92 µM; nearly all actives have a fitted effect of over 30% in size). The gist of the method: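 Compounds tested at 15 concentrations for 22 h at 37C alongside 10.0nM (final) ICI-182,780 antagonist, in VM7Luc4E2 cells grown in phenol red-free, charcoal-stripped medium. Viability read by CellTiter-Fluor fluorescence after 1 h reagent incubation.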

Test [9] addresses Progesterone receptor (Homo sapiens) (UniProt P06401). Put plainly: qHTS assay to identify small molecule agonists of the progesterone receptor (PR) signaling pathway (AID 1346784). Also: nearly all actives have a fitted effect of over 30% in size. The gist of the method: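 Beta-lactamase reporter read-out: after 16 hr compound treatment at 37C and a further 2 hr at room temperature with LiveBLAzer B/G FRET substrate, fluorescence was measured in PR-UAS-bla HEK 293T cells grown in 2% charcoal-stripped serum.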

For test [10] the target is unchanged. Put plainly: qHTS assay to identify small molecule antagonists of the progesterone receptor (PR) signaling pathway (AID 1346795; active = well fitted inhibition curve with a large enough effect in the signal ratio in the repeat runs, not every such curve was filed as active; the % refers to the signal ratio; also: potency is read from the fitted curve at half-maximal effect). The gist of the method: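 Read-out is fluorescence from the LiveBLAzer B/G FRET substrate, cleaved by a UAS-controlled beta-lactamase in PR-UAS-bla HEK293T cells after 16 hr exposure to compound plus 1 nM promegestone (final), followed by 2 hr at room temperature.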

Test [11] can be described thus: qHTS assay to identify small molecule antagonists of the progesterone receptor (PR) signaling pathway - cell viability counter screen (AID 1346798; active = well fitted curve in the direction sought with a large enough effect in the repeat runs; an effect the other way counts as inactive or inconclusive; also: nearly all actives have a fitted effect of over 50% in size; also: potency is read from the fitted curve at half-maximal effect). The gist of the method: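 HEK293T PR-UAS-bla, 2% charcoal-stripped FBS; 4 hr pre-plate; cpd + R5020, 16 h 37C; LiveBLAzer read first; then CellTiter-Glo 30 min RT, luminescence.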
Test [12] can be described thus: qHTS assay to identify small molecule agonists of the progesterone receptor (PR) signaling pathway - cell viability counter screen (AID 1346799). Also: nearly all actives have a fitted effect of over 45% in size. Also: potency is read from the fitted curve at half-maximal effect. The gist of the method:
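Luminescence from CellTiter-Glo, added after the beta-lactamase FRET read in the same wells, gave cytotoxicity in PR-UAS-bla HEK293T cells treated with compounds for 16 hr at 37C.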

Test [13] in a line: qHTS assay to identify small molecule antagonists of the TGF-beta/Smad signaling pathway - cell viability counter screen (AID 1346824; active = well fitted curve in the direction sought with a large enough effect in the repeat runs; an effect the other way counts as inactive or inconclusive; also: nearly all actives have a fitted effect of over 50% in size). The gist of the method: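 SBE-bla HEK 293T cells, incubated overnight, then compound plus 0.25 ng/mL TGF-beta1 (stock added) for 5 hr at 37 C. Viability was read in the same wells by CellTiter-Glo luminescence after 30 min at room temperature.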

Test [14] is described as follows: qHTS assay to identify small molecule agonists of the TGF-beta/Smad signaling pathway - cell viability counter screen (AID 1346829; active = well fitted curve in the direction sought with a large enough effect in the repeat runs; an effect the other way counts as inactive or inconclusive; also: top concentration of the series differs between compounds; nearly all actives have a fitted effect of over 45% in size). The gist of the method:
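CellTiter-Glo luminescence readout; SBE-bla HEK 293T cells, overnight plating, compound 5 hr at 37 C/5% CO2, then bla substrate 2 hr RT, then CellTiter-Glo 30 min RT.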

Test [15] in a line: qHTS assay to identify small molecule agonists of the TGF-beta/Smad signaling pathway (AID 1346859; active = well fitted activation curve with a large enough effect in the signal ratio in the repeat runs, not every such curve was filed as active; the % refers to the signal ratio; also: series mostly up to about 77 µM). The gist of the method:
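SBE-bla HEK 293T, 4,000 cells/well, plated o/n; cpd in DMSO, 5 hr, 37 C/5% CO2; B/G FRET substrate 2 hr RT; ex 405, em 460/530 nm.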

Test [16] concerns the target Thyrotropin-releasing hormone receptor (Homo sapiens) (UniProt P34981). Kind of test: qHTS assay to identify small molecule antagonists of the thyrotropin-releasing hormone receptor (TRHR) signaling pathway (AID 1346877; active = well fitted inhibition curve with a large enough effect in the repeat runs, not every such curve was filed as active; also: series mostly up to about 51 µM). The gist of the method:
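Antagonist mode: after a 5 min room-temperature compound exposure, cells were stimulated with 1 nM (final) TRH. Dye-loaded TRHR-HEK293 cells were used, and calcium-dependent fluorescence was followed for 3 min, with 15-point titrations run in triplicate.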

Test [17] has the same target. Kind of test: qHTS assay to identify small molecule agonists of the thyrotropin-releasing hormone receptor (TRHR) signaling pathway (AID 1346891). Also: series mostly up to about 58 µM. The gist of the method:
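Intracellular calcium rise, read as fluorescence every second for 3 min, served as the agonist signal in dye-loaded HEK293 cells expressing TRHR; each compound ran at 15 concentrations in triplicate.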

For test [18], the target named is Androgen receptor (Homo sapiens) (UniProt P10275). Kind of test: qHTS assay to identify small molecule agonists of the androgen receptor (AR) signaling pathway in the presence of an antagonist (AID 1259381). Also: nearly all actives have a fitted effect of over 15% in size. The gist of the method: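 Agonist-mode confirmation run against 3.0 uM final nilutamide: compounds titrated at 15 concentrations onto MDA-kb2 MMTV-luciferase reporter cells. Luminescence measured with ONE-Glo following 16 hr incubation, 37C, 0% CO2.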
Sequence of Androgen receptor (Homo sapiens) (P10275 whole entry, looked up): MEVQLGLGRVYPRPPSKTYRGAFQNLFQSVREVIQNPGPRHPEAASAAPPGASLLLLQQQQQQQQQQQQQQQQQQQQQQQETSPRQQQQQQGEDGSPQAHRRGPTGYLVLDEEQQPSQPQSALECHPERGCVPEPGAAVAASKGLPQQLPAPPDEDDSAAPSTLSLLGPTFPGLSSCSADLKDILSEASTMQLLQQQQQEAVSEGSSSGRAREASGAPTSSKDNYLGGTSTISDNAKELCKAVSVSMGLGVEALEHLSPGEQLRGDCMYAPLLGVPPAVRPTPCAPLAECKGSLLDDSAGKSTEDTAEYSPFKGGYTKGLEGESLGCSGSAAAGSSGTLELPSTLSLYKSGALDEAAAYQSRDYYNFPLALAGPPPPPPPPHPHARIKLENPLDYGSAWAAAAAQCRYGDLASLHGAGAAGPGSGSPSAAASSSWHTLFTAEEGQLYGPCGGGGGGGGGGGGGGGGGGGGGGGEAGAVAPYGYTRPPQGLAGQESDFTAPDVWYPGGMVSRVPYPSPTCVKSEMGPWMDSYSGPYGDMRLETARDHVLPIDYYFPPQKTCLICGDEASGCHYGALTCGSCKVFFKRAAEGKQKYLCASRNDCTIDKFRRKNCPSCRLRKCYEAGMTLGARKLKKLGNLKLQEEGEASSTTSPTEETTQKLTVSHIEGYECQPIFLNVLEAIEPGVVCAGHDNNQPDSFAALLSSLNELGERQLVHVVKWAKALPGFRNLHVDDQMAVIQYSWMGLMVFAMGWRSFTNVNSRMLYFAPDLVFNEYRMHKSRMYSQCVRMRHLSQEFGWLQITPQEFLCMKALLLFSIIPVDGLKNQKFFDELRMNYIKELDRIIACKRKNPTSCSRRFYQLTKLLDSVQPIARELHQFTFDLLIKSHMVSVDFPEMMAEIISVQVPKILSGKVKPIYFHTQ

In test [19] the target is Estrogen receptor beta (Homo sapiens) (UniProt Q92731). Kind of test: qHTS assay to identify small molecule agonists of the estrogen receptor beta (ER-beta) signaling pathway (AID 1259377; active = well fitted activation curve with a large enough effect in the signal ratio in the repeat runs, not every such curve was filed as active; the % refers to the signal ratio). The gist of the method: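 HEK293T ER-beta-UAS-bla; 2% charcoal-stripped FBS; cells pre-incubated 6 hr, compound 16 hr, 37C/5% CO2; LiveBLAzer B/G FRET substrate 2 h RT; fluorescence intensity read.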
Sequence of Estrogen receptor beta (Homo sapiens) (Q92731 whole entry, looked up): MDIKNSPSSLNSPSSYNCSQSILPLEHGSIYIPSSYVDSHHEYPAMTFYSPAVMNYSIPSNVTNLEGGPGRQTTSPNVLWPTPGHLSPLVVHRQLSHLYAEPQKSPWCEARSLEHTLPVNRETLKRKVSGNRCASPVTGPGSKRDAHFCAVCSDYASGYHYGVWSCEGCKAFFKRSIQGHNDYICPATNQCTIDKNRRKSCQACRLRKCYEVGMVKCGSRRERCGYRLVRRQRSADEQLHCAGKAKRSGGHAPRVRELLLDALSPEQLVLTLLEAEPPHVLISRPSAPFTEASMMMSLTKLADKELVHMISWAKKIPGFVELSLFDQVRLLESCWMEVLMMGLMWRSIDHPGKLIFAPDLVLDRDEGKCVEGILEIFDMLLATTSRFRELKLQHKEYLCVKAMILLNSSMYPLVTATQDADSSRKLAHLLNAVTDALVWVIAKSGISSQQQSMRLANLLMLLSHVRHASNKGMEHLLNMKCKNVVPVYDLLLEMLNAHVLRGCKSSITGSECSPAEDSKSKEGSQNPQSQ

Test [20] shares this target. Put plainly: qHTS assay to identify small molecule antagonists of the estrogen receptor beta (ER-beta) signaling pathway (AID 1259378; active = well fitted inhibition curve with a large enough effect in the signal ratio in the repeat runs, not every such curve was filed as active; the % refers to the signal ratio). The gist of the method:
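ER-beta-UAS-bla HEK293T cells in 2% charcoal-stripped FBS medium treated with compound plus 1nM final 17-beta-estradiol for 16 hr at 37C. Beta-lactamase reporter read by FRET substrate fluorescence after 2 hours at room temperature.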

Sequence of Estrogen receptor (Homo sapiens) (P03372 whole entry, looked up): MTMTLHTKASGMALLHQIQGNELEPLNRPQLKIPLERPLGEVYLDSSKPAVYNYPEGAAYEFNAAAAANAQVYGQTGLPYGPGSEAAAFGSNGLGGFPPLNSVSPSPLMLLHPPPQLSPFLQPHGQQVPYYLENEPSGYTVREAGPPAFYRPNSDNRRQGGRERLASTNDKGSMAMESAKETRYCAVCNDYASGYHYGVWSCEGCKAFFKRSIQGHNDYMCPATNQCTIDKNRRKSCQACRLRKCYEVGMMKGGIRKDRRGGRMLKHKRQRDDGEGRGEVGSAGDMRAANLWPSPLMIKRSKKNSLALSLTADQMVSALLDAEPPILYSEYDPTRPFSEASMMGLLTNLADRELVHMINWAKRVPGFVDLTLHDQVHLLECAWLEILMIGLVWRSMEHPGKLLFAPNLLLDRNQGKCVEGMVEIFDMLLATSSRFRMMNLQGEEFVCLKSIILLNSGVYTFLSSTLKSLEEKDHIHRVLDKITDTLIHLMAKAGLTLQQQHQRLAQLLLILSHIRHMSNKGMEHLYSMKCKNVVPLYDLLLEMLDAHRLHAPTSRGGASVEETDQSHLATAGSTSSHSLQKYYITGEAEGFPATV
Sequence of Progesterone receptor (Homo sapiens) (P06401 whole entry, looked up): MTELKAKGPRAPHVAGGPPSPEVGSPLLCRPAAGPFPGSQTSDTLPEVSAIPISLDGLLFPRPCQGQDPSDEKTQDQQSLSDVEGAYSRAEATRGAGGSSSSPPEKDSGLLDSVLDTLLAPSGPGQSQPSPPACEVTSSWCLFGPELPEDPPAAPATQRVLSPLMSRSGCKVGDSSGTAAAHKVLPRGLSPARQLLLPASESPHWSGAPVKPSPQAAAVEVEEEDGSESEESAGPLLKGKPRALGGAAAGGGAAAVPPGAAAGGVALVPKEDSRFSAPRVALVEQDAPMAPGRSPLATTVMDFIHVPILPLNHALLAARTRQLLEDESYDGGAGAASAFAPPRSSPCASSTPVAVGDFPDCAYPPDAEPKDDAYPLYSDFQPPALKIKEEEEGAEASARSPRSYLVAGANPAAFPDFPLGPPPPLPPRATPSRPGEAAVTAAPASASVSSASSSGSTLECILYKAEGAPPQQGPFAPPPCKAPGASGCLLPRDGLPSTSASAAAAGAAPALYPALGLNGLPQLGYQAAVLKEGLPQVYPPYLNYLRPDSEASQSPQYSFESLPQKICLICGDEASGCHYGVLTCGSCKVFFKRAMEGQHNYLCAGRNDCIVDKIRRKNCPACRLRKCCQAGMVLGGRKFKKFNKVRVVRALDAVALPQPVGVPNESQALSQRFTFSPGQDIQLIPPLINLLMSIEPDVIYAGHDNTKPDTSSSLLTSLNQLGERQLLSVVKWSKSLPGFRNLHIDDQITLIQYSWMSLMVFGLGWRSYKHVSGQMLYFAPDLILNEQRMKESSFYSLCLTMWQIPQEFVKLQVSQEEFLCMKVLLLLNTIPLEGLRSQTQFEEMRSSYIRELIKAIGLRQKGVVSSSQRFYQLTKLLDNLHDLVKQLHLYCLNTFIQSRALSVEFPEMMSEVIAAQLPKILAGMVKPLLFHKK
Sequence of Thyrotropin receptor (Homo sapiens) (P16473 whole entry, looked up): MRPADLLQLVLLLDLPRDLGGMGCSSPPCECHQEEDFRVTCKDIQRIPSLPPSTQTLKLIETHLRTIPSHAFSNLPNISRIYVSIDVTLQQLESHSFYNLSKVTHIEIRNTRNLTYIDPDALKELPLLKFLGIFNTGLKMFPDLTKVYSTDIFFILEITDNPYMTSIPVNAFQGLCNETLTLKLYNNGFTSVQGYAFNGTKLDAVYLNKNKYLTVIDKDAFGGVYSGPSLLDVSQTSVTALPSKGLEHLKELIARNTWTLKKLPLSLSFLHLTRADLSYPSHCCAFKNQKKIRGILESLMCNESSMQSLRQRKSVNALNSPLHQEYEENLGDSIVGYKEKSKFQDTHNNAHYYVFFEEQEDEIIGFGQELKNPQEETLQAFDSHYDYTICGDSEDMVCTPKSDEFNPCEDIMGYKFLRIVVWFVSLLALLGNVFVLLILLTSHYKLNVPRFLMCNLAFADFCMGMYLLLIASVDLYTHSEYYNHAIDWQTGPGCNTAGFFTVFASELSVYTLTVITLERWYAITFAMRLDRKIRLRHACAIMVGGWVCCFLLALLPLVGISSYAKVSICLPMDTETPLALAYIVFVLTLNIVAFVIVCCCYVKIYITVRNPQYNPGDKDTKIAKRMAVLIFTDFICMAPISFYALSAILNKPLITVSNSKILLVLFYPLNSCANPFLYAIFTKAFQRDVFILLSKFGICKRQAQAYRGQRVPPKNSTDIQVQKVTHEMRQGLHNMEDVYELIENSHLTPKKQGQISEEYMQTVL
Sequence of Thyrotropin-releasing hormone receptor (Homo sapiens) (P34981 whole entry, looked up): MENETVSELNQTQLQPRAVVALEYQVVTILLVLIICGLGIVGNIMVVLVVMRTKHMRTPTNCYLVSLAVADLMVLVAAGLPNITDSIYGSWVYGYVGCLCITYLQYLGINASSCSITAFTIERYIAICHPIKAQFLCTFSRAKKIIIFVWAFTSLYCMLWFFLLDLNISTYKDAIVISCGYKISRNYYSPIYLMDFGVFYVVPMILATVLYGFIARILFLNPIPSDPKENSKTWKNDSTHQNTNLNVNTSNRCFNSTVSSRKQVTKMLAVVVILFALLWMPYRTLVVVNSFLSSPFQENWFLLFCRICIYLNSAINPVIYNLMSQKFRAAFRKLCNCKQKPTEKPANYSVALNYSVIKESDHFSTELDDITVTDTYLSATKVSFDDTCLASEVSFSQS

Regarding `CCCCCC1C(=O)CCC1CC(=O)OC` (stereo not drawn), the Potency entry in [1], in test [2], in test [3], in [4], in [5] and in [6] was “inactive” each time. Further, the Potency entry in test [7], in [8], in test [9], in test [10], in test [11] and in test [12] was “inactive” throughout. Also, the Potency entry in test [13], in [14], in test [16] and in test [17] was “inactive” throughout. Besides, in test [15], the result was inactive.
As to `CC1(C)C(C=C(Cl)Cl)C1C(=O)OCc1cccc(Oc2ccccc2)c1` (stereo not drawn), the Potency result in [1], in [2], in [3], in test [18], in test [4] and in test [5] was “inactive” in each case. For the same molecule, the Potency result in test [6], in test [7], in test [9], in test [11], in test [12] and in test [13] was “inactive” throughout. The Potency entry in test [14], in test [16] and in [17] was “inactive” each time. In test [15], the call was inactive.
Regarding `CC(=O)Oc1c(C)c(C)c2c(c1C)CC[C@@](C)(CCC[C@H](C)CCC[C@H](C)CCCC(C)C)O2`, the Potency result in [1], in test [2], in test [3], in [4], in test [5] and in test [6] was “inactive” each time. Also, the Potency result in [7], in [8], in [9], in [10], in [11] and in test [12] was “inactive” in each case. Also, the Potency result in test [13], in [14], in test [16] and in test [17] was “inactive” throughout. Moreover, the molecule was called inactive in test [15].
`C=C[C@@]1(C)CC(=O)[C@]2(O)[C@@]3(C)[C@@H](O)CCC(C)(C)[C@@H]3[C@H](O)[C@H](OC(C)=O)[C@@]2(C)O1`: the Potency in [1] is 2.4 nM (active) and 211 nM (active); in test [2], 48.6 µM (active); in test [3] it was 19.3 µM (active) and 11.9 µM (active); in test [4], 21.7 µM (active) and 15 µM (active); in test [6], 63.6 nM (active) and 256 nM (active); in test [11], 24.3 µM (active) and 15 µM (active). The Potency in [12] is 12.2 µM (active) and 16.8 µM (active). Further, the Potency result in [19], in test [5], in [9], in test [13] and in test [14] was “inactive” throughout. In [15], the outcome was inactive.
Consider `c1ccc2cc3ccccc3cc2c1`, for which the Potency entry in test [1], in test [19], in test [2], in test [3], in test [4] and in test [5] was “inactive” throughout. The Potency entry in test [6], in test [7], in test [8], in test [9], in [10] and in [11] was “inactive” each time. The Potency entry in [12], in test [13] and in test [14] was “inactive” each time. Further, in [15], the molecule was classed as inactive.
Turning to `Clc1ccc(Sc2cc(Cl)c(Cl)cc2Cl)cc1`, the Potency entry in test [1], in [19], in test [20], in test [2], in [3] and in [4] was “inactive” each time. Besides, the Potency entry in test [6], in [7], in test [9], in [11], in test [12] and in test [13] was “inactive” in each case. For the same molecule, the Potency entry in [14], in test [16] and in test [17] was “inactive” in each case. Moreover, in test [10], the Potency is 24.3 µM (active). Further, in [15], the outcome was inactive.
Take `C/C=C/C(=O)N(CC)c1ccccc1C`: the Potency result in test [1], in [2], in test [3], in test [4], in test [5] and in [6] was “inactive” in each case. Also, the Potency entry in test [7], in test [8], in [9], in test [10], in [11] and in test [12] was “inactive” each time. Moreover, the Potency result in [13], in [14], in [16] and in test [17] was “inactive” each time. Further, in test [15], the molecule was classed as inactive.
